Compound activity as filed in PubChem.
PfG6PD inh = PfG6PD (Plasmodium falciparum) enzyme inhibition | PfGluPho enzyme, NADPH resazurin-diaphorase fluorescence | inhibition, % at 20 µM | actives 0.78% (n = 350,000);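 active = inhibition reaching at least a set limit at 20 µM in the primary screen, cut at about 59% in these data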
Cardio protect = myocardial damage modulation in H9c2 cells; H9c2 cardiomyocytes, H2O2 injury protection, ATPLite, 2 h; actives 0.63% (n = 360,000); AID 588492; protection from H2O2 cell death, % at 20 µM;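 active = compounds giving at least 50% protection of heart cells from peroxide-induced death in the single-dose screen, raw or plate-pattern-corrected value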
CRFBP-R2 agonist = CRF-BP/CRF-R2 complex agonism. actives 0.46% (n = 350,000). HEK293 CRF-R2/CRF-BP, calcium dye fluorescence (FLIPR); percent of saturating CRF peptide response. activation, % at 13.2 µM;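 active = activation of at least 50%, plus an integration ratio under a set limit after plate pattern correction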
aDG glyco act = increases alpha dystroglycan glycosylation | Pro5-aDG cells, alpha-DG glycosylation AlphaScreen (IIH6); 0% Pro5, 100% B10-LARGE cell signal | activation, % at 10 µM | actives 0.22% (n = 360,000);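 active = activation of at least 8% versus controls, or a plate z-score of at least 8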;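 also: Pro5 are CHO cells carrying HIG-tagged alpha-DG that lacks glycosylation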
CRFBP-R2 block = antagonists of CRF-binding protein/CRF-R2 receptor complex | HEK293 CRF-R2/CRF-BP, CRF-induced calcium fluorescence | inhibition, % at 11.8 µM | actives 0.59% (n = 350,000);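 active = inhibition of the ligand-induced calcium signal above about 50% at the single tested concentration, limit read from the data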
FAS TE block = blocks the thioesterase domain of human fatty acid synthase | inhibition, % at 15 µM | recombinant FAS-TE, OMFH fluorogenic substrate, fluorescence endpoint | actives 0.67% (n = 360,000) | P49327;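 active = compounds whose normalised, plate-corrected inhibition of enzyme fluorescence in the single-dose primary screen is 50% or more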
Target sequence (P49327 whole entry, looked up, the tested form may be a part): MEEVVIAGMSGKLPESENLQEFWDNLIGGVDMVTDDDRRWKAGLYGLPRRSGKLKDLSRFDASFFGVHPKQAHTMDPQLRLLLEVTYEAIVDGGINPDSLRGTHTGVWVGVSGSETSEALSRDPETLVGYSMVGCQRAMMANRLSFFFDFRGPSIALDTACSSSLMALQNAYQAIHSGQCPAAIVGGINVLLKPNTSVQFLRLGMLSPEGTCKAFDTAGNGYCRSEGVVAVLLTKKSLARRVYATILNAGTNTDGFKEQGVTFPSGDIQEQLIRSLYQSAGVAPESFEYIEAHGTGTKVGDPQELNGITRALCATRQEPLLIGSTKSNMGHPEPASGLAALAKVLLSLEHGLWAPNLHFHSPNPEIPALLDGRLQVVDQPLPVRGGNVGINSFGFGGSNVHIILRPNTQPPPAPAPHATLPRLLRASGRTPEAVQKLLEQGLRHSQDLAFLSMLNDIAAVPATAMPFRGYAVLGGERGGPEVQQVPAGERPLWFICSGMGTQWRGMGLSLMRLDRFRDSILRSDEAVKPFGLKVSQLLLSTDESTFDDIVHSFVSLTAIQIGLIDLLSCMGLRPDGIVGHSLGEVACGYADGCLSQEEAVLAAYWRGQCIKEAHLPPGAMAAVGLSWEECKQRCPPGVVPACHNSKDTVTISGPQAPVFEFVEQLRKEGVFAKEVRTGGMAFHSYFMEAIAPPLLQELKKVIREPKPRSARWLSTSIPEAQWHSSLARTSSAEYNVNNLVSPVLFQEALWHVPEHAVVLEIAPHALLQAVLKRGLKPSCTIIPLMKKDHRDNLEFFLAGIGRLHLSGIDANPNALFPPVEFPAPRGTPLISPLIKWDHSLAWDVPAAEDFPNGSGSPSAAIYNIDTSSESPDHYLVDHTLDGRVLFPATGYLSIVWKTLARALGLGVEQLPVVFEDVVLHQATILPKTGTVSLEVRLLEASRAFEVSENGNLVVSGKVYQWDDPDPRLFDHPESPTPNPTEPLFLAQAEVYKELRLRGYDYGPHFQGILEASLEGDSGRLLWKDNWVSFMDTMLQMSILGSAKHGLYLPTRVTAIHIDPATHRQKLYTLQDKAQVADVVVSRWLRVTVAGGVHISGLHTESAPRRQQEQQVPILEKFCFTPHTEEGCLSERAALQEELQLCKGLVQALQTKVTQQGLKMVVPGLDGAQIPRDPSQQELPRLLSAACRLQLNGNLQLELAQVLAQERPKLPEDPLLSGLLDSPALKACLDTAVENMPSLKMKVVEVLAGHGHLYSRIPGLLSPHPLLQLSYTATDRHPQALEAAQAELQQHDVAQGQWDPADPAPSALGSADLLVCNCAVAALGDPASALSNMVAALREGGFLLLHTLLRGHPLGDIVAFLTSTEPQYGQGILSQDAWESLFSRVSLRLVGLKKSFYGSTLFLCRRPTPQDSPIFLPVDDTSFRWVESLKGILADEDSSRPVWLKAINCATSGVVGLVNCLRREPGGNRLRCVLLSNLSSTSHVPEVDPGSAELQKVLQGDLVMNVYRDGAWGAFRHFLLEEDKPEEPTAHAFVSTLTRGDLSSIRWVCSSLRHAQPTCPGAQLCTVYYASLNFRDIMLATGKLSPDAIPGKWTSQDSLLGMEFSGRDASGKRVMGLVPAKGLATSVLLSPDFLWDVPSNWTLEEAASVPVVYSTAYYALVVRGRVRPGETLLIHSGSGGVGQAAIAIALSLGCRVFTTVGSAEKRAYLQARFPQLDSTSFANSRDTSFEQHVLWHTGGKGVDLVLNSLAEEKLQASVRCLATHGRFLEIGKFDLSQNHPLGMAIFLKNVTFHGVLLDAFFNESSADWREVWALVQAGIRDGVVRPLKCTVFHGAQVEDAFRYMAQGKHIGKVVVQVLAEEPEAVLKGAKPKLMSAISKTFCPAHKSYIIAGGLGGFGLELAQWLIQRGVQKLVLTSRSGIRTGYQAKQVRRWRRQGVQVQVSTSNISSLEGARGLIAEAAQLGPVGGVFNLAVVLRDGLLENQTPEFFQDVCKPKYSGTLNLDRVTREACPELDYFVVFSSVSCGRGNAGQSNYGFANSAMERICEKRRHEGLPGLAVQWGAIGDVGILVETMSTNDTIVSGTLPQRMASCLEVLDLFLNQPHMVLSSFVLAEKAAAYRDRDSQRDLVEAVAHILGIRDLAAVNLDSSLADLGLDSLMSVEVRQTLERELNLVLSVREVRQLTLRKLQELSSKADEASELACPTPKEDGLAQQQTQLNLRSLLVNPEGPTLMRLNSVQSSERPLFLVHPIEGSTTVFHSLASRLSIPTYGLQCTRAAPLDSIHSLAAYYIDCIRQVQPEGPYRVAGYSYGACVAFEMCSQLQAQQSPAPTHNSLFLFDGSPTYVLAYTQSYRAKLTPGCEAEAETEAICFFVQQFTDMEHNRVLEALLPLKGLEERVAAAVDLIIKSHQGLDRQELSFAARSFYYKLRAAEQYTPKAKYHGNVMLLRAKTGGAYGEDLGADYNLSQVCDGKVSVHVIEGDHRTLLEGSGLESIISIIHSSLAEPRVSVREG
PfGluPho conf = confirmation of Plasmodium falciparum G6PD inhibitors | shares compounds with PfG6PD inh | recombinant PfGluPho, NADPH-diaphorase-resazurin fluorescence | inhibition, % at 20 µM | actives 34% (n = 2,400) | AID 504753;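 active = inhibition of at least 50% at 20 µM in any single replicate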
Diaphorase 10uM = inhibits diaphorase or oxidizes, flagging false PfG6PD hits | shares compounds with PfG6PD inh | diaphorase-coupled resazurin reduction, fluorescence, NADPH 10 uM | inhibition, % at 20 µM | actives 39% (n = 820) | AID 504862;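 active = average inhibition reaching 50% or more with the compound at 20 µM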;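 also: resorufin red fluorescence formed as diaphorase reduces resazurin using NADPH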
Diaphorase 30uM = counter-screen for P. falciparum G6PD inhibitors: diaphorase inhibitors, oxidizers; shares compounds with PfG6PD inh; Diaphorase/resazurin coupled assay, resorufin fluorescence, 30 uM NADPH; inhibition, % at 20 µM; actives 29% (n = 820); AID 504863;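 active = inhibition averaging 50% or more, tested at 20 µM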
Each line names hits and unclear results; the compound was inactive in the other large screens (follow-up assays come after a bar, where shown). Only some compounds are listed: those with a hit (about 3.2% of all), similar ones and a draw of the others.

C/C(=N\NC(=O)c1nn(C)c(C)c1Br)c1ccc(NC(=O)c2ccoc2C)cc1	none
Cc1ccc(OCCn2cc(/C=C3\C(=O)NN(c4ccccc4)C3=O)c3ccccc32)cc1	PfG6PD inh 65 | PfGluPho conf inactive
OCc1ccccc1CNCc1ccccc1	none
CCN1C(=O)[C@@H]2[C@@H]3CN(S(=O)(=O)c4ccc(C)cc4)[C@@H](c4cccc5ccccc45)[C@@H]3C(=O)C[C@@H]2C1=O	none (no result: PfG6PD inh, CRFBP-R2 agonist, CRFBP-R2 block)
CCCCC(=O)N(CCC)CCC	none
Clc1ccc(COn2nnc3ccccc32)c(Cl)c1	none
Cc1cc(C)nc(/N=C(\N)Nc2ccccc2-c2ccccc2)n1	PfG6PD inh 72 | PfGluPho conf 55 | Diaphorase 10uM 52 | Diaphorase 30uM inactive
CC(=O)Nc1ccc(NC(=O)c2ccccc2S(=O)(=O)c2ccccc2[N+](=O)[O-])cc1	none
O=C(Nc1ccccc1C(=O)N1CCOCC1)c1ccc(Br)cc1	none
CC1=CC(=O)C=C(C)C1=NOS(=O)(=O)c1ccccc1	PfG6PD inh 112.4 | PfGluPho conf 111.4 | Diaphorase 10uM 102.7 | Diaphorase 30uM 100.5
CCN(c1ccccc1)S(=O)(=O)c1ccc(N2CCN(c3ccc(O)cc3)CC2)nc1	PfG6PD inh 76 | PfGluPho conf inactive
CC(=O)N1CCN(c2ccc(NC(=O)c3ccc4c(c3)OCCO4)cc2Cl)CC1	PfG6PD inh 67 | PfGluPho conf inactive
CC1(OC(=O)CCc2ccccc2)C(=O)C=C2C=C(c3ccc(C#N)cc3)N(C(CO)CO)C=C2C1=O (stereo unspecified)	PfG6PD inh 64.7 | PfGluPho conf inactive
O=c1[nH]c(/C=C/c2cccc3ccccc23)nc2ccccc12	none
Cc1ccc(C(=O)Nc2cccnc2Cl)cc1Cl	none
NS(=O)(=O)c1cccc(NC(=O)c2cc3ccccc3o2)c1	none
Cc1nn(C)cc1S(=O)(=O)Nc1ccc(C(F)(F)F)cc1	none
O=C(Cn1c2ccc(F)cc2c2nc3n(c(=O)c21)CCS3)Nc1ccc(Cl)cc1F	none
CN(Cc1ccccc1)S(=O)(=O)c1nnc(NC(=O)c2ccc(F)cc2)s1	PfG6PD inh 77.9, CRFBP-R2 block 59.1 | PfGluPho conf inactive
COCC(=O)N1CCC(Oc2ccc(C(=O)N3CCCCCC3)cc2)CC1	none
C/C(=N\NC(=O)Cc1ccccc1)c1ccc(Br)s1	none
O=S(=O)(Nc1c(O)ccc2ccccc12)c1ccccc1	PfG6PD inh 75 | PfGluPho conf 52 | Diaphorase 10uM inactive | Diaphorase 30uM inactive
CCOc1ccccc1NS(=O)(=O)c1c(C)noc1C	PfG6PD inh 63 | PfGluPho conf 54 | Diaphorase 10uM inactive | Diaphorase 30uM inactive
CC1(OC(=O)CCc2ccccc2)C(=O)C=C2C=C(c3ccc(C#N)cc3)N(CCc3c[nH]c4ccccc34)C=C2C1=O (stereo unspecified)	PfG6PD inh 78.9 | PfGluPho conf inactive
COc1cccc(C(=O)OCC(=O)NC(C)CCc2ccccc2)c1O (stereo unspecified)	none
Cc1cccc(NC(=O)CSCC(=O)Nc2cc(Cl)ccc2N2CCN(C)CC2)c1	none
Cc1ccc(NC(=S)NNC(=O)Nc2ccccc2)cc1	none
O=C(NC1CC1)C1CCCN1C(=O)NC1CCCCC1 (stereo unspecified)	none
Cc1ccccc1CN(c1ccc(C(=O)NCc2ccccn2)cc1)S(C)(=O)=O	none
O=C(Nc1cccc(Cl)c1)c1ccc(-n2cncn2)c([N+](=O)[O-])c1	PfG6PD inh 61 | PfGluPho conf inactive
COC(=O)c1ccc2c(=O)[nH]c(COC(=O)c3c(-c4ccccc4)noc3C)nc2c1	none
C/C(Cn1nnc([N+](=O)[O-])n1)=N\NC(=O)c1ccccc1	PfG6PD inh 63 | PfGluPho conf 60 | Diaphorase 10uM inactive | Diaphorase 30uM inactive
